Data: publication PMC4336329 (PLoS ONE, 2015)
Out of some 310,000 compounds screened, about 2,200 (0.71%) showed an effect of 50% or more. Effects have a minus sign here. What follows is part of a selection rich in strong results, with near analogues and random picks from the rest.

Biological target: human ether-à-go-go-related gene (hERG) potassium channel (human, UniProt Q12809)
Assay: primary screen, population patch clamp on CHO cells stably expressing hERG; higher = less effect of the substance

Chain of human ether-à-go-go-related gene (hERG) potassium channel (Q12809 whole entry, looked up): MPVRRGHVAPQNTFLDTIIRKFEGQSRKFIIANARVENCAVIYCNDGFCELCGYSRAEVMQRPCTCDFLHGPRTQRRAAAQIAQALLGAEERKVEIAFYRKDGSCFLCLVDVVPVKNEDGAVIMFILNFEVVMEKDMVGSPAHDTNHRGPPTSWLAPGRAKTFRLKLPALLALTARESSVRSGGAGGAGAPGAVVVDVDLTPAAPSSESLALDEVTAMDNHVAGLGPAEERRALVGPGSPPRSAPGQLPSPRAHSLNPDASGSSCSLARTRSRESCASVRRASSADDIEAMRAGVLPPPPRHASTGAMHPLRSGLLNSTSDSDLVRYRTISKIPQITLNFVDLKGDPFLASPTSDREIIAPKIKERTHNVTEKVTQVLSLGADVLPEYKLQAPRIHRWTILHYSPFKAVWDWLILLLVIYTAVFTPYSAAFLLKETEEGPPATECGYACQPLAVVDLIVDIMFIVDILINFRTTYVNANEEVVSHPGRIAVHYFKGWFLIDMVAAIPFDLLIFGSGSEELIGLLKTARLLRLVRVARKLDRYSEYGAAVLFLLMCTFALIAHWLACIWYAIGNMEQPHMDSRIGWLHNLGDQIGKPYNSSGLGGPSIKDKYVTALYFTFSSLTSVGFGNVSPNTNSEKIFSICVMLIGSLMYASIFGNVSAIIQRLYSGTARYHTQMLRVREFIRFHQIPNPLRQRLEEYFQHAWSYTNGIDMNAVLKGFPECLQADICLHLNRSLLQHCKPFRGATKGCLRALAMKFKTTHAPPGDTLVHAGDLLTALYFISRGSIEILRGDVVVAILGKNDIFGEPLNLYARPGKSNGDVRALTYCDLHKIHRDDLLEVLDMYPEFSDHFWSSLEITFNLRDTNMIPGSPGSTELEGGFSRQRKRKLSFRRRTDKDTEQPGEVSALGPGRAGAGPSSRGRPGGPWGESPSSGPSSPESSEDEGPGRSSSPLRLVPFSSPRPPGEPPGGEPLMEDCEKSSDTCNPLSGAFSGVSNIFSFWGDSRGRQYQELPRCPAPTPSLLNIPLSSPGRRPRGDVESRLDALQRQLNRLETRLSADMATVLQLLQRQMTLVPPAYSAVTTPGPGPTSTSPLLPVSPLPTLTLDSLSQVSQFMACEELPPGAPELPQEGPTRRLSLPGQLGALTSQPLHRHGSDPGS

Structure (SMILES) | hERG current change (%, negative = inhibition) at 1uM
Cc1[nH]n(-c2ccc([N+](=O)[O-])cc2)c(=O)c1C=NCCc1ccc(S(N)(=O)=O)cc1 | 13.6%
CN1CCN(c2ccc([N+](=O)[O-])cc2NC(=O)c2cccs2)CC1 | -14.2%
S=C(NN=C1C2CC3CC(C2)CC1C3)Nc1ccccc1 | 11.9%
Cc1[nH]ccc(=O)c1OCc1c(F)cccc1Cl | 12.8%
CCOc1cc(C2/C(=C(/O)c3ccc(OC(C)C)cc3)C(=O)C(=O)N2CCCOC)ccc1O (stereo not shown) | 21.3%
CCOCCCn1c(=N)c(C(=O)NCCN2CCOCC2)cc2c(=O)n3cccc(C)c3nc21 | -17%
C/C(=N\Nc1nc2ccccc2[nH]1)c1cccs1 | -0.576%
Cc1cc(OC(C)C(=O)NCCCn2ccnc2)c2c(C)cc(=O)oc2c1 (stereo not shown) | 9.26%
COc1cccc(-c2nc3n(n2)C(c2cccs2)C(C(=O)Nc2cccnc2)=C(C)N3)c1 (stereo not shown) | -51.2%
CCCCOc1c(Cl)cc(C(=O)N(C)CC(=O)Nc2ccc(N3CCOCC3)cc2)cc1OCC | 9.76%
O=C(CSc1nnc(-c2ccccc2)n1Cc1ccco1)NCc1ccc2c(c1)OCO2 | -22.2%
COc1ccccc1CNC(=O)C1CCCN(S(=O)(=O)c2cccc3cccnc23)C1 (stereo not shown) | 0.692%
COc1ccc(-c2[nH]ncc2CN2CCC(N3CCSCC3)CC2)cc1F | 3.77%
CCOC(=O)C1CCN(C(=O)c2sc3nc(C)nc(N4CCC(C)CC4)c3c2C)CC1 | -1.96%
CCCOC(=O)c1cc(-c2ccc(C=O)o2)ccc1Cl | 3.2%
CCN(CC(=O)Nc1c(F)cccc1F)C(=O)/C=C/c1ccc2c(c1)OCO2 | 3.1%
COc1cc(C(=O)Nc2cccc(-c3nc4cc(C)ccc4o3)c2)cc(OC)c1OC | 10.6%
CC[C@]12CCCN3CCc4c(n(c5ccccc45)C(=O)C1)C32 (stereo partly shown) | -50.5%
CCN(CC)CCCNC(=O)C(C)n1c2ccccc2c2nc(=O)cc(C)n21 (stereo not shown) | 12.7%
COc1ccc(Nc2ncnc3ccccc23)c(OC)c1.Cl | -0.118%
Cc1ccc(C(=O)c2coc3ccc(O)c(CN(C)C)c23)cc1.Cl | -16.2%
O=C(CN1CCN(CCC(=O)Nc2ccccc2F)CC1)Nc1ccc(F)cc1 | -78.3%
CC(/C=N/n1c(-c2ccco2)n[nH]c1=S)=C\c1ccco1 | 13.9%
CCCCCc1nc2c(c3c1CCCC3)CCCC2 | -51.7%
Cc1ccc(Cn2c(=N)c(C(=O)NCCN3CCOCC3)cc3c(=O)n4ccccc4nc32)cc1 | -8.25%

Structure (SMILES) | hERG current change (%, negative = inhibition) at 1uM
CSc1ccc(/C=N/NC(=O)CN2CCN(Cc3ccccc3)CC2)cc1 | -60%
O=C(NCCCN1CCCC1)Nc1ccccc1[N+](=O)[O-] | 14.8%
COc1ccc(C(F)(F)F)cc1NC(=O)c1nc2nc(C)cc(C(F)F)n2n1 | 17.2%
Cc1cccc(OCC(=O)N2CCN(S(C)(=O)=O)CC2)c1 | 9.87%
Fc1ccccc1NC(=S)N1CCN(C/C=C/c2ccccc2)CC1 | 7.89%
CCN1/C(=C/c2ccc3cccc(C)c3[n+]2CC)Sc2ccccc21.[I-] | -76.4%
CCC(C)NCCCOc1ccc([N+](=O)[O-])cc1.O=C(O)C(=O)O (stereo not shown) | -73.7%
CC(C)(C)c1ccc(S(=O)(=O)N2CCC(c3nc4ccc(Cl)cc4[nH]3)CC2)cc1 | 7.6%
CCc1ccc(NC(=O)Nc2cccs2)cc1 | 21.2%
N=c1c(C(=O)NCC2CCCO2)cc2c(=O)n3ccccc3nc2n1Cc1cccnc1 (stereo not shown) | -34.7%
CC(OC(=O)CCC(=O)c1cccs1)C(=O)NC1CCCCC1C (stereo not shown) | 0.622%
O=C(NCC(=O)N1CCN(c2ccccc2)CC1)c1ccc(Br)o1 | -7.83%
COc1ccc(O)c(CN2CCN(CCCc3ccccc3)C(CCO)C2)c1 (stereo not shown) | -21.7%
O=C(NCCS(=O)(=O)N1CCN(c2ccccc2)CC1)C1CC(=O)N(c2ccccc2)C1 (stereo not shown) | 18%
Cc1cccc(CN2CCN(CC(=O)NCc3ccc(F)cc3)C2=O)c1 | 7.12%
CCCn1c2c(c(=N)c3c1CCC3)CCCC2.I | 6.36%
O=C(c1ccccc1F)N1CCN(c2ccc([N+](=O)[O-])c3cccnc23)CC1 | -13.2%
CCc1ccc(NC(=S)N(CCN2CCCCC2)Cc2ccco2)cc1 | -34.7%
CC(=O)Oc1c(C)c2c3c(c1OC(C)=O)[C@@H](C)CC[C@@H]3[C@@H](C)C[C@H]2C=C(C)C | 11.1%
CCOC(=O)c1c(CN2CCN(c3ccccc3)CC2)oc2ccc(O)cc12 | 12.6%
Cl.O=C(CCN1CCOCC1)Nc1ccc(Cl)cc1 | 8.71%
COC(=O)c1ccc(Cn2nc(C)c([N+](=O)[O-])c2C)o1 | 2.01%
C[N+](C)(C)CCN(Cc1ccc(Cl)cc1)c1ccccn1.[I-] | 6.09%
Cc1cc(C)cc(OCC(O)CN2CCN(Cc3ccc4c(c3)OCO4)CC2)c1.Cl (stereo not shown) | -67.9%
COc1cc(CNC(=O)CCCC/C=C/C(C)C)ccc1O | 11.8%

Structure (SMILES) | hERG current change (%, negative = inhibition) at 1uM
CCC(O)(CCN1CCCCC1)c1ccccc1 (stereo not shown) | 3.27%
Cc1[nH]n(-c2ccc([N+](=O)[O-])cc2)c(=O)c1C=NCCN1CCN(C(=O)c2ccc(F)cc2)CC1 | -81.7%
c1ccc(CNCc2ccc3c(c2)OCO3)nc1 | 11%
CCCCn1c(N)c(N(CCC(C)C)C(=O)C2=COCCO2)c(=O)[nH]c1=O | 5.25%
Cc1c(C(=O)NCc2ccccc2CN2CCCC2)oc2ccc(F)cc12 | -57.4%
O=C(c1sc2cccc(F)c2c1Cl)N1CCN(c2ncccn2)CC1 | -65.4%
CCOC(=O)c1c(NC(=O)C2C3C=CC(C3)C2C(=O)O)sc2c1CCC(CC)C2 (stereo not shown) | 14%
Cc1ccc2nc(-c3ccccc3)nc(SC(C)C(=O)NCc3cccs3)c2c1 (stereo not shown) | 16.6%
O=C(Nc1ccccc1SCC1CSc2nc3ccccc3c(=O)n21)c1cccc(Cl)c1 (stereo not shown) | -49.6%
NC(=O)CCCn1c(C(=O)c2cc(Cl)c(N)c(Cl)c2)c2ccc(C(F)(F)F)cc2[n+]1[O-] | 5.14%
CCCCN(CCCC)CCNC(=O)c1cn(CC)c2ccc(S(=O)(=O)N(C)C3CCCCC3)cc2c1=O | -84.2%
COc1ccccc1Nc1nc(N)nc(CN2CCOCC2)n1 | 14.7%
O=C(c1cc(-c2ccccc2)nc2ccccc12)N1CCN(c2ccccn2)CC1 | 1.88%
Cc1ccc(C)c(N2CCN(C(=O)c3ccc(Cn4c(=O)[nH]c5ccccc5c4=O)cc3)CC2)c1 | 11.6%
Cc1[nH]n(-c2ccc([N+](=O)[O-])cc2)c(=O)c1C=NCCN1CCN(C(=O)c2ccc(Br)cc2)CC1 | -77.4%
CCOC(=O)Cc1[nH]nc2c1C(c1cc(OC)ccc1OC)C(C#N)=C(N)O2 (stereo not shown) | 14.9%
O=C(Nc1ccc(F)cc1)N1CCCC(c2nc3c(nnn3Cc3ccccc3Cl)c(=O)[nH]2)C1 (stereo not shown) | 13.4%
COc1ccc(CN2CCNC(=O)C2CC(=O)N(C)CCC2CCOCC2)cc1OC (stereo not shown) | 13.7%
C=CCNC(=O)/C(=C\c1ccc([N+](=O)[O-])cc1)NC(C)=O | 8.68%
COC(=O)COc1ccc(S(=O)(=O)N2CCOCC2)cc1 | 13.1%
Cc1cccc2cc(CN(Cc3cccs3)Cc3nnnn3Cc3ccccc3)c(=O)[nH]c12 | -3.15%
Cc1cc(C)nc(/N=C(\N)Nc2ccc(OCCC(C)C)cc2)n1 | -55.9%
Cn1cnnc1SCc1ccccc1Br | 12.6%
CC(Nc1ccc(F)cc1)=[N+](C)CCNS(=O)(=O)c1ccc(Cl)cc1.[I-] | -45.1%
Cc1ccc(Cn2nnc3c(=O)[nH]c(C4CCCN(C(=O)Nc5ccc(F)cc5F)C4)nc32)cc1 (stereo not shown) | 13.8%

Structure (SMILES) | hERG current change (%, negative = inhibition) at 1uM
CSc1ccc(CN2CCN(C(=O)c3ccc([N+](=O)[O-])cc3)CC2)cc1.O=C(O)C(=O)O | -78.1%
CCC(=O)c1ccccc1OCCN1CCN(CC)CC1.O=C(O)C(=O)O | -2.43%
COCCN(C(=O)CSc1nnc(-c2ccco2)n1C)c1c(N)n(CC(C)C)c(=O)[nH]c1=O | 8.54%
N=c1n(CCOc2ccccc2)c2ccccc2n1CCN1CCOCC1 | -10%
O=S1(=O)CCC(NC(=S)Nc2ccc3ccccc3c2)C1 (stereo not shown) | 11.6%
CN1C(=O)[C@@H]2[C@H](C1=O)[C@@H]1C(=O)Nc3ccccc3C(=O)N1[C@@H]2c1ccc(Br)cc1 | -16.7%
CCOC(=O)c1c(C)n(CC(O)c2ccccc2)c2ccc(O)cc12 (stereo not shown) | 13.6%
COc1cc(C(=O)N2CCN(C(=O)COc3ccc4ccccc4c3)CC2)cc(OC)c1OC | -54%
O=C(COc1ccc(F)cc1)Nc1c(C(=O)N2CCC(N3CCCCC3)CC2)oc2ccccc12 | -33.8%
Cc1cc(C)cc(N2C(=O)CC(c3ccccc3)CC2=O)c1 | 10.3%
CCOC(=O)Nc1ccc2c(c1)Nc1ccccc1S2 | 9.07%
COc1ccc(/C=C(/NC(=O)c2ccc(OC)c(OC)c2)C(=O)NCCCn2ccnc2)cc1 | 15.5%
CCn1cc(C(=O)NCCCN(CC(C)C)CC(C)C)c(=O)c2cc(S(=O)(=O)N(C)C3CCCCC3)ccc21 | -6.68%
Cc1cccc(OCC(=O)N2CCN(Cc3ccc([N+](=O)[O-])cc3)CC2)c1.O=C(O)C(=O)O | -60.5%
c1cc2c3c(cccc3c1)C(N1CCOCC1)=N2 | -0.83%
COc1ccc(CN(C)CC(O)COC(c2ccccc2)c2ccccc2)c(OC)c1OC (stereo not shown) | -43.6%
CCN1CCN(c2ccc(S(=O)(=O)N3CCCCC3)cc2NC(=O)c2ccc(C)o2)CC1 | -62.4%
CCCCC(=O)O[C@]1(C(=O)CO)CC[C@H]2[C@@H]3CCC4=CC(=O)CC[C@]4(C)[C@H]3[C@@H](O)C[C@@]21C | 11.4%
CN=C1c2c(-c3ccccc3)c3cc(OC)ccc3n2CCN1C.Cl | -31.6%
N#CCCSc1ncnc2c1oc1ccccc12 | 4.55%
Cc1cc(C)c2cc(C(=O)N3CCC(C(=O)c4ccc(F)cc4)CC3)[nH]c2c1 | 8.43%
OCCC1CN(Cc2nc(-c3ccccc3)cs2)CCN1CCc1ccccc1 (stereo not shown) | -42.8%
